# Inconclusive results are not listed. Unmarked numbers belong to inactive results. The source made the active and inactive calls. Calls come from the whole dose curve; as a rule, active = well fitted cell-killing curve with a large enough effect; inconclusive = small, poorly fitted or top-dose-only effect, or effect the other way; inactive = no such curve, though single readings can be large or run the other way.
# Test system: PA-1
# Test: Confirmatory qHTS for gynecologic anti-cancer compounds from libraries of approved drugs and bioactive compounds; note: nearly all actives have a fitted effect of over 55% in size
# Details: gynecologic cancer cell panel viability, ATPlite luminescence, 48 h; series mostly up to 57.6 µM; activity change, negative = viability loss: at the top concentration
# Outline: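 1,000 cells/well; 16 h pre-incubation 37 C, 5% CO2; pin-transferred cpd in DMSO, 11 conc (1:3), 57.5 uM–0.977 nM; 48 h; ATPlite, 15 min RT; luminescence → IC50.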
# % is set by controls: 0 for no effect and ±100 for the full control effect; potency is the fitted concentration of half-maximal effect.
Structure (SMILES),Potency,"activity change, negative = viability loss"
Cc1c(NC(=O)OCC2COCCN2)cn2ncnc(Nc3ccc4c(cnn4Cc4cccc(F)c4)c3)c12 (stereo not given),27.3 µM (active),
COc1cc2c(Oc3ccc(-c4cnc(Nc5ccc(F)cc5)n(C)c4=O)cc3F)ccnc2cc1OCCCN1CCOCC1,21.7 µM (active),
CCCC(=O)O[C@]1(C(=O)CCl)[C@@H](C)C[C@H]2[C@@H]3CCC4=CC(=O)C=C[C@]4(C)[C@@]3(F)C(=O)C[C@@]21C,19.3 µM (active),
Cc1nc2ccc(CN(C)c3ccc(C(=O)NC(CCC(=O)O)C(=O)O)s3)cc2c(=O)[nH]1 (stereo not given),0.137 µM (active),
CN1CCN(c2ccc(OC(F)(F)F)c(Nc3ncc4c(n3)-c3c(c(C(N)=O)nn3CCO)CC4)c2)CC1,0.153 µM (active),
Cc1c(C)n(Cc2ccc(-c3ccccc3C(=O)O)cc2)c2ccc(C(=O)N[C@@H](C)c3ccc([N+](=O)[O-])cc3)cc12,,-26.3%
O=C1NC(=O)C(c2cnc3ccccn23)=C1c1cn2c3c(cccc13)CN(C(=O)N1CCOCC1)CC2,10.9 µM (active),
O=c1cc(CN2CCOCC2)occ1OCCCCCSc1ccnc2cc(C(F)(F)F)ccc12,8.63 µM (active),
Nc1cccc(-c2cc3c(Oc4cccc(O)c4)ncnc3[nH]2)c1,9.68 µM (active),
Cc1cnc(Nc2ccc(F)cc2Cl)nc1-c1c[nH]c(C(=O)NC(CO)c2cccc(Cl)c2)c1 (stereo not given),24.3 µM (active),
Nc1nccc(Oc2ccc(NC(=O)c3c[nH]cc(-c4ccc(F)cc4)c3=O)cc2F)c1Cl,3.06 µM (active),
CNC(=O)c1ccccc1Sc1ccc2c(/C=C/c3ccccn3)n[nH]c2c1,4.32 µM (active),
CNC(=O)c1nn(C)c2c1C(C)(C)Cc1cnc(Nc3ccc(N4CCN(C)CC4)cc3)nc1-2,0.769 µM (active),
O=C(c1ccc(F)c(F)c1Nc1ccc(I)cc1F)N1CC(O)([C@@H]2CCCCN2)C1,15.3 µM (active),
CCn1cc(-c2ccnc3[nH]c(-c4cccc(CN(C)C)c4)cc23)c(-c2ccc(NC(=O)N(C)C)cc2)n1,8.41 µM (active),
FC(F)(F)c1ccc(/C=C/c2nc(COc3ccc(CCCCn4ccnn4)cc3)co2)cc1,0.0193 µM (active),
CC(C)n1c(/C=C/[C@@H](O)C[C@@H](O)CC(=O)O)c(-c2ccc(F)cc2)c2ccccc21,24.3 µM (active),
O=C1N(c2ccccc2)c2ccccc2C1(Cc1ccncc1)Cc1ccncc1,,29.4%
CN(C)c1ccc2nc3ccc(=[N+](C)C)cc-3sc2c1,21.7 µM (active),
CC(C)c1nn(-c2c(Cl)cccc2Cl)c2nc(Cc3ccc(OCCO)cc3)[nH]c(=O)c12,0.0968 µM (active),

Structure (SMILES),Potency,"activity change, negative = viability loss"
CN(C[C@@H]1COCCO1)S(=O)(=O)Nc1ccc2ccc3ncc(-c4cnn(C)c4)cc3c(=O)c2c1,17.2 µM (active),
OCc1ccc(-c2ccc(-c3ccc(CO)s3)o2)s1,,-21.5% [at 19.5 µM]
CC(C)C[C@H](NC(=O)[C@@H](NC(=O)c1cccc(-c2ccccc2)n1)[C@@H](C)O)B(O)O,0.0385 µM (active),
CCc1nc(C(N)=O)c(Nc2ccc(N3CCC(N4CCN(C)CC4)CC3)c(OC)c2)nc1NC1CCOCC1,1.06 µM (active),
Nc1ccccc1NC(=O)c1ccc(CNC(=O)OCc2cccnc2)cc1,1.53 µM (active),
COc1cc(N2CCC(N(C)C)CC2)ccc1Nc1ncc(Cl)c(Nc2ccccc2P(C)(C)=O)n1,6.11 µM (active),
CC(=O)c1cnc2ccc(-c3cc(Cl)c(O)c(Cl)c3)nc2c1NC1CCC(CN(C)C)CC1 (stereo not given),0.222 µM (active),
Fc1cc(-c2cccc3ncc(-c4cnn(C5CCNCC5)c4)nc23)cc(F)c1CN1CCOCC1,27.3 µM (active),
Cc1cnc(Nc2ccc(CN3CCOCC3)cc2)nc1Nc1cccc(S(=O)(=O)NC(C)(C)C)c1,2.17 µM (active),
Cc1ccc(C(=O)Nc2ccc(CN3CCN(C)CC3)c(C(F)(F)F)c2)cc1C#Cc1cnc2cccnn12,6.85 µM (active),
Cc1[nH]c2ccccc2c1CCNCc1ccc(/C=C/C(=O)NO)cc1,0.122 µM (active),
CCc1cccc(CC)c1NC(=O)N1Cc2[nH]nc(NC(=O)c3ccc(N4CCN(C)CC4)cc3)c2C1,2.43 µM (active),
Cc1cc(Nc2cc(N3CCN(C)CC3)nc(/C=C/c3ccccc3)n2)n[nH]1,3.85 µM (active),
Cc1cc(C(C)Nc2ccccc2C(=O)O)c2nc(N3CCOCC3)cc(=O)n2c1 (stereo not given),21.7 µM (active),
CC(C)C[C@H](NC(=O)[C@H](CCc1ccccc1)NC(=O)CN1CCOCC1)C(=O)N[C@@H](Cc1ccccc1)C(=O)N[C@@H](CC(C)C)C(=O)[C@@]1(C)CO1,2.43 µM (active),
O=C(/C=C/c1cccc(S(=O)(=O)Nc2ccccc2)c1)NO,0.595 µM (active),
COc1cc2c(Nc3ccc(NC(=O)c4ccccc4)cc3)ncnc2cc1OCCCN1CCOCC1,34.3 µM (active),
O=C(O)c1ccc(Nc2ncc3c(n2)-c2ccc(Cl)cc2C(c2c(F)cccc2F)=NC3)cc1,0.968 µM (active),
Nc1ccccc1NC(=O)c1ccc(CNc2nccc(-c3cccnc3)n2)cc1,1.09 µM (active),
COc1cc(Nc2ncc3c(n2)-c2ccc(Cl)cc2C(c2c(F)cccc2OC)=NC3)ccc1C(=O)O,0.193 µM (active),

# — PubChem BioAssay AID1345085 (National Center for Advancing Translational Sciences (NCATS), 2018)
